Screens: PubChem BioAssay, several laboratories
CYP2C19 act – increases human CYP2C19 enzyme activity; P33261; recombinant CYP2C19, luciferin-H EGE luminescence; hits give high values; 0 = fully inhibited enzyme, 1 = untreated enzyme; activation factor at 5 µM; 96,000 tested, under 10 active; AID 1025;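 active means activation factor of at least 2 at 5 µM in the primary screen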;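 further: 0 = wells with 2.5 mM tranylcypromine and 1 = vehicle-only wells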
Target sequence (P33261 whole entry, looked up): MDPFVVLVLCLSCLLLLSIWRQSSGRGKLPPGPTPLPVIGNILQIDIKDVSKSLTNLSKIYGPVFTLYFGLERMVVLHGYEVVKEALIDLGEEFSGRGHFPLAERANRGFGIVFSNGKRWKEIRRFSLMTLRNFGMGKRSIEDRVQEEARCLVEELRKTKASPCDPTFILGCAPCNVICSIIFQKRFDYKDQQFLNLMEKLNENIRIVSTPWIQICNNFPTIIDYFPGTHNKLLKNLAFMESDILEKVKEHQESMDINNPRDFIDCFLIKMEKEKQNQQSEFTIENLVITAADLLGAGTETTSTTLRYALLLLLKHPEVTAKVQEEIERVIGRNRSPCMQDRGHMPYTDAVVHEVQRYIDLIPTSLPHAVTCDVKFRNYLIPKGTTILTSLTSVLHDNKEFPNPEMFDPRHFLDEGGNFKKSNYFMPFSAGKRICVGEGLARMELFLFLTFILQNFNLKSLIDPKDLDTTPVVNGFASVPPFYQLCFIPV
CYP2C19 inh – inhibitors of human CYP2C19; P33261; CYP2C19 Supersomes, luciferin-H EGE luminescence, 30 min; inhibition, % at 5 µM; 96,000 tested, 21% active; AID 778;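 active means CYP2C19 inhibition above a set limit at 5 µM in the primary screen, cut at about 50% in these data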;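 further: plate controls were negative control wells for no effect and 2.5 mM tranylcypromine positive control for full effect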
Cav32 inh – human Cav3.2 channel inhibition, primary screen | Cav3.2-expressing cells, Fluo-4 calcium fluorescence FDSS; hits give low values | B-score at 10 µM | 100,000 tested, 4% active | AID 449739;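 active means single-dose well whose peak fluorescence ratio is a statistical outlier from its plate by either plate-standardised score or position-corrected B-score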
CYP2C9 act – CYP2C9 (human) activation | activation factor at 5 µM | P11712 | recombinant CYP2C9, luciferin-H conversion, luminescence; hits give high values; factor 1 = untreated enzyme, 0 = blocked | 96,000 tested, 1.4% active;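 active means activation factor of 2 or more for CYP2C9 at a 5 µM dose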;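 further: 0 = sulfaphenazole-blocked wells and 1 = vehicle-only wells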
CYP2C9 inhib – human CYP2C9 inhibition | P11712 | CYP2C9 Supersomes, luciferin-H conversion, luminescence | inhibition, % at 5 µM | 96,000 tested, 20% active;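 active means blocking of liver enzyme CYP2C9 beyond about 50% at 5 µM, limit read from the data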
The depositor's hits bear a star; · = no result given. The list is not random: actives were taken first. Their share in the collection is about 27%.

SMILES | CYP2C19 act | CYP2C19 inh | Cav32 inh | CYP2C9 act | CYP2C9 inhib
COc1cc2[nH]c(=O)n(Cc3ccccc3Cl)c(=O)c2cc1OC | 0.8 | 16 | 2.1 | 0.7 | 28
Cn1c(=O)c2c(nc(SCC(=O)O)n2Cc2cccc(C(F)(F)F)c2)n(C)c1=O | 1 | -2 | 0.58 | 0.9 | 8
O=C(C1=C[C@@H](C2CCCCC2)C[C@@H](OCCCCO)O1)N1CCN(Cc2ccc3c(c2)OCO3)CC1 | · | · | -2.3 | · | ·
O=C(CSc1cn(CCNC(=O)c2ccc3ccccc3c2)c2ccccc12)NCc1ccco1 | 0.7 | 26 | -1.9 | 0.9 | 9
O=S(=O)(Nc1ccc(Cl)c(C(F)(F)F)c1)c1cnc[nH]1 | 0 | 96* | -1.4 | 0 | 99*
CCn1c(=O)c2cc(C(=O)Nc3cc(C)on3)sc2c2ccccc21 | 1 | -4 | · | 2.1* | -113
CCCn1c(C)cc(=O)c2cc(NC(=O)c3ccccn3)ccc21 | 1 | -5 | 0.38 | 1.1 | -10
CN(C(=S)NC(=O)CCCOc1ccc(Cl)cc1Cl)c1ccccc1 | 0.6 | 40 | -3.7* | 0.6 | 43
CC1(C)Cc2c(c(-c3ccccc3Cl)[nH]c(=O)c2C#N)CO1 | 0.1 | 92* | 1.1 | 1 | 4
Cc1ccccc1OCCNc1cc(N2CCCCC2)ccc1[N+](=O)[O-] | 0.1 | 89* | -3.6 | 0.1 | 95*
COc1ccccc1-c1nc(-c2ccc(C(=O)O)cc2)no1 | · | · | 0.95 | · | ·
O=c1cc(-c2ccccc2)nc2nc(CCc3ccccc3)[nH]n12 | 1.1 | -12 | -2.8 | 0.3 | 72*
COc1ccc(/C=N/NC(=O)c2[nH]ncc2Br)c(OC)c1 | 0.6 | 36 | 0.36 | 2* | -105
CC(=O)C1=C(C)NC(SCSc2ccccc2)=C(C#N)C1c1cccnc1 (centres undefined) | 0.2 | 83* | -1.2 | 0.3 | 66*
O=C(NCc1cccc(Cl)c1)c1ccc2c(c1)OCO2 | 0.5 | 50* | -3.1 | 0.9 | 9
Cc1ccc(S(=O)(=O)c2ccc(Cl)cc2)cc1S(=O)(=O)N1CCOCC1 | 0.2 | 79* | -3.6* | 0.3 | 69*
CCN(c1cccc(C)c1)S(=O)(=O)c1ccc2[nH]c(=O)c(=O)[nH]c2c1 | 0.7 | 32 | -0.27 | 0.3 | 69*
Cn1c(SCC(=O)NCc2ccc(F)cc2)nc2ccccc21 | 0.7 | 30 | 0.07 | 3.1* | -214
O=C(CCC1CCCCC1)Nc1ccccc1O | 0.1 | 93* | -0.81 | 0.4 | 64*
Cc1ccc(S(=O)(=O)N2CCCN(S(=O)(=O)c3ccc4ccccc4c3)CC2)cc1 | · | · | -0.54 | · | ·
CC1(c2nnc(-c3ccc(F)cc3)o2)CC(c2cccc(Cl)c2)=NO1 (centres undefined) | · | · | -1.8 | · | ·
COc1ccc(CCN(Cc2cc3cc(C)c(C)cc3nc2Cl)C(=O)C2CC2)cc1 | 0.7 | 26 | -2.6 | 0.8 | 23
COc1ccc(NC(=O)c2nnn(Cc3ccc(SC)cc3)c2N)c(OC)c1 | 1 | 5 | -0.69 | 2.5* | -147
O=C1CCC(=O)N1OCCCOc1ccc2c(c1)CCC2 | 0.9 | 6 | · | 1.1 | -10
CCn1nc(C(=O)OC2CCOC2=O)c2ccccc2c1=O (centres undefined) | 1 | 5 | 0.43 | 0.8 | 17
SMILES | CYP2C19 act | CYP2C19 inh | Cav32 inh | CYP2C9 act | CYP2C9 inhib
Cc1cc(OCC(=O)N2CCCC2)ccc1Cl | 0.2 | 85* | -0.0027 | 0.8 | 20
COC(=O)c1sccc1NC(=O)c1csc(C)c1 | 0.5 | 47 | -1.3 | 0.9 | 10
O=C(Nc1ccc(Cl)c(Cl)c1)N1CC=CCC1 | 0.7 | 32 | -0.29 | 0.8 | 22
O=C(Nc1ccccc1C(=O)OC1CCOC1=O)c1ccco1 (centres undefined) | 1 | 0 | -0.55 | 0.9 | 12
COc1cccc(OC)c1C(=O)OCC(=O)Nc1ccc(OC(F)(F)F)cc1 | 0.2 | 75* | -4.8* | 0 | 99*
Cc1ccc(N2C(=O)N(CC(=O)N(C)Cc3ccccc3)C(=O)C2C)cc1 (centres undefined) | 0.9 | 6 | 0.14 | 1.1 | -5
CCOc1ccc2c(c1)sc(=NC(=O)C1CC1)n2C | 0.9 | 13 | -1.5 | 0.9 | 7
CCOC(=O)N1CCN(C(=O)CSc2nnc(-c3cc(OC)ccc3OC)o2)CC1 | · | · | 1.9 | · | ·
O=C(Cc1ccccc1)Nc1ccc2oc(-c3ccncc3)nc2c1 | 1 | 4 | 0.74 | 0.9 | 10
COc1cc(S(=O)(=O)N2CCN(Cc3ccccc3)CC2)ccc1Br | 0.7 | 35 | -2 | 1.4 | -38
Clc1ccc2c(c1)CCc1cccnc1C2=C1CCNCC1 | · | · | -0.87 | · | ·
O=C(Nc1ccc2c(c1)OCO2)C1CCN(S(=O)(=O)c2cccc3cccnc23)CC1 | 0.7 | 32 | -0.7 | 2.8* | -179
CC(=O)Nc1cccc(-c2nnc(SCc3ccccc3C#N)n2C)c1 | 0.4 | 62* | 1.9 | 1.1 | -6
COc1cc(C(=O)O/N=C(\N)c2ccncc2)cc(OC)c1OC | 0.3 | 72* | 1.1 | 0.1 | 89*
COc1cc(C(=O)NC2CCCNC2)cc(OC)c1OC (centres undefined) | · | · | 0.24 | · | ·
Cc1cc(C)c(NC(=O)CSc2nc3c(c(=O)n2C)SC(C)C3)c(C)c1 (centres undefined) | 0.7 | 32 | 0.94 | 0.2 | 82*
O=C(c1ccc(Cn2cc(Br)cn2)o1)n1cccn1 | 0.5 | 55* | -2.3 | 0.8 | 21
CCN(CC)c1cccc(OC2=NS(=O)(=O)c3ccccc32)c1 | 1 | 2 | 0.85 | 1.3 | -26
Cc1cccc(C(CC(=O)O)n2cccc2)c1 (centres undefined) | 0.9 | 6 | 0.24 | 0.2 | 76*
COc1cccc(N2[C@@H](CC(=O)O)c3cc(C(F)(F)F)ccc3S2(=O)=O)c1 | · | · | -0.93 | · | ·
COc1ccccc1CCNC(=O)C1CCCO1 (centres undefined) | 1 | -4 | 1.6 | 1.2 | -17
COc1ccc(C2Nc3ccccc3C(=O)N2Cc2ccco2)cc1COc1ccc(NC(C)=O)cc1 (centres undefined) | 0.2 | 85* | -0.061 | 0 | 100*
CCn1c(C(=O)Nc2ccsc2C(=O)OC)cc2sc(Cl)cc21 | 0.9 | 6 | -0.42 | 0.8 | 20
O=C(CSc1ccc(-c2ccccc2)nn1)N1CCOCC1 | 0.8 | 23 | -1 | 1 | -3
CCOc1ccccc1-n1c(SCC(=O)NC(C)(C)C)nnc1-c1ccoc1C | 0.6 | 40 | -0.47 | 0.6 | 36
COc1ccc(CNc2nc(NCc3ccc(OC)cc3)n(C(C)=O)n2)cc1 | 1.1 | -6 | 0.016 | 0.8 | 15
CCCc1cc(C(=O)NCc2cccs2)no1 | 0.3 | 74* | 0.33 | 0.7 | 32
